PubChem BioAssay (NCATS)
Inconclusive results are not listed. Calls of active or inactive are those of the source. The call rests on the fitted dose curve; in most records, active means well fitted inhibition curve with a large enough effect; inconclusive means small, poorly fitted or top-dose-only effect; inactive means no such curve, though single readings can be large or run the other way.

Biological target: Aldehyde dehydrogenase 1A1 (Homo sapiens) (UniProt P00352)
Assay: qHTS for Inhibitors of the Aldehyde Dehydrogenase Family (ALDH1A1) Confirmatory screens (AID 2061316); further: nearly all actives have a fitted effect of over 65% in size
Conditions: ALDH inhibition qHTS; series mostly up to 47.3 µM; activity change, negative = inhibition: at the top concentration
On the % scale 0 is the no-effect control and ±100 the full control effect; potency means the concentration at half of the fitted maximal effect.

SMILES	outcome	Potency	activity change, negative = inhibition
CCN(CC)CCOCCOC(=O)C(CC)(CC)c1ccccc1	inactive		
C[C@H]1CO[C@@H]2Cn3cc(C(=O)NCc4ccc(F)cc4F)c(=O)c(O)c3C(=O)N12	inactive		
COc1nc2ccc(Br)cc2cc1[C@@H](c1ccccc1)[C@@](O)(CCN(C)C)c1cccc2ccccc12		0.142 µM (active)	
CCN1CCN(C(=O)N[C@@H](C(=O)N[C@@H]2C(=O)N3[C@@H]2SC(C)(C)[C@@H]3C(=O)O)c2ccccc2)C(=O)C1=O			0.582% (inactive)
Cc1cc2occ(CN(C)CCN(C)Cc3cn(-c4cccc(C(F)(F)F)c4)c4ccccc34)c(=O)c2cc1C		10.1 µM (active)	
